Results on 38 compounds are retold here after PubChem BioAssay (Tox21).

SMILES strings stand for the structures. Inconclusive results are not listed. Unmarked numbers belong to inactive results. Active and inactive are the calls of the source. The call rests on the fitted dose curve; in most records, active means well fitted cell-killing curve with a large enough effect in the repeat runs; inconclusive means weak or mixed curves, or effect the other way; inactive means flat fitted curve, though single readings scatter.
On the % scale 0 is the no-effect control and ±100 the full control effect.

The assay can be described thus: qHTS assay to identify small molecule that activate the aryl hydrocarbon receptor (AhR) signaling pathway - cell viability counter screen (AID 743086).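 Further: HepG2 liver cells carrying the AhR DRE luciferase reporter; nearly all actives have a fitted effect of over 45% in size.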 Conditions: HepG2-AhR-luc viability, CellTiter-Fluor, 24 h; series mostly up to 70.3 µM; viability change, negative = cytotoxic: at the top concentration. A digest of the protocol:
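HepG2-AhR-luc (HG2L7.5c1) cells, 4000/well, were preincubated 5 h at 37C, exposed to compound in qHTS format for 24 hr at 37C, then given CellTiter-Fluor for 30 min; viability was read as fluorescence in the reporter wells.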
A general note: qHTS replaces the single test concentration by a dilution series.
Turning to `O=Cc1cccc(Br)c1`, the “viability change, negative = cytotoxic” value was -1.78% [at 95 µM].
`CN1[C@@H]2CC[C@H]1CC(OC(=O)C(O)c1ccccc1)C2` (stereo partly drawn): the Potency entry was “inactive”.
For the compound `CCCCCCCCN1CCCC1=O`, the “viability change, negative = cytotoxic” value was 7.15%.
As for `CC[N+](C)(CC)CCOC(=O)C1c2ccccc2Oc2ccccc21`, the “viability change, negative = cytotoxic” value was 5.88%.
As for `CCOC(=O)OC(C)OC1=C(C(=O)Nc2ccccn2)N(C)S(=O)(=O)c2ccccc21` (stereo not drawn), the “viability change, negative = cytotoxic” value is 7.16%.
Same read-out and setting: as for `CC(=O)NC(=O)c1ccccc1O`, the figure is 20.2%.
Consider `CCCCCCCC1CCCC1=O` (stereo not drawn), for which the “viability change, negative = cytotoxic” value is 11.5%.
As to `[Ca+2]`, the “viability change, negative = cytotoxic” value was 12.7%.
Same read-out and setting: in the case of `CC(CO)(CO)[N+](=O)[O-]` it was 13.3%; in that of `CCCc1ncc(C[n+]2ccccc2C)c(N)n1`, 1.21% [at 32.5 µM].
On the same count and under the same terms, as for `CN1CC(=O)N/C1=N/C(=O)Nc1cccc(Cl)c1`, the figure is -1.35%; as for `CC(C)(C)C(=O)Oc1ccc(S(=O)(=O)Nc2ccccc2C(=O)NCC(=O)O)cc1`, 9.36%.
With `Cc1ccc(-c2ncc(Cl)cc2-c2ccc(S(C)(=O)=O)cc2)cn1`, the “viability change, negative = cytotoxic” value is -2.27%.
Same read-out and setting: as for `CCCCN1C=CN(C)C1`, the figure is -13.7% [at 32.5 µM]; as for `NC(CCC(=O)O)C(=O)O` (stereo not drawn), 11.6%.
Still for that read-out and setting: in the case of `CC(CC=O)CC(C)(C)C` (stereo not drawn) it was 14.6%.
The same measure, in the same setting: as for `C[N+]1(C)[C@@H]2CC(OC(=O)[C@H](CO)c3ccccc3)C[C@H]1[C@@H]1O[C@@H]12` (stereo partly drawn), the figure is -6.83%; as for `CC(=O)c1ccc2ccccc2c1`, 8.05%; as for `CCCCc1ccc2c(n1)[C@@H](c1ccc(OC)cc1C[C@H](C)C(=O)O)[C@H](C(=O)O)[C@H]2c1ccc2c(c1)OCO2`, 19.9%.
Regarding `CN(C)[C@@H]1C(=O)C(C(=O)NCN2CCCC2)=C(O)[C@@]2(O)C(=O)C3=C(O)c4c(O)cccc4[C@@](C)(O)C3C[C@@H]12` (stereo partly drawn), the Potency entry was “inactive”.
`NS(=O)(=O)Cc1noc2ccccc12`: the “viability change, negative = cytotoxic” value was -2.96%.
Same read-out and setting: as for `CN(C)C(=O)Oc1ccc[n+](C)c1`, the figure is 5.4%; as for `CCOC(=O)C1=NOC(c2ccccc2)(c2ccccc2)C1`, 4.64%.
Still for that read-out and setting: as for `CC/C=C\CCOC(C)OCC` (stereo not drawn), the figure is 1.84%; as for `CC(=O)C1CCCCC1=O` (stereo not drawn), 6.74%; as for `CCC1C(=O)OCC1Cc1cncn1C` (stereo not drawn), 1.72%.
Turning to `O=S(=O)(O)c1cc(O)c(O)c(S(=O)(=O)O)c1`, the “viability change, negative = cytotoxic” value was 4.49%.
Turning to `CCOc1ccccc1OCC`, the “viability change, negative = cytotoxic” value was 0.409%.
On to `CCCCCC(=O)OCCc1ccccc1`, for which the “viability change, negative = cytotoxic” value was 9.23%.
The same measure, in the same setting: in the case of `CN(C)CCCN(C)CCCN(C)C` it was 8.07%.
For `COc1ccc2cc1Oc1cc3c(cc1OC)CC[N+](C)(C)[C@H]3Cc1ccc(cc1)Oc1c(OC)c(OC)cc3c1[C@@H](C2)[N+](C)(C)CC3`, the “viability change, negative = cytotoxic” value was 3.91%.
For the compound `CCCCCC(C)N` (stereo not drawn), the “viability change, negative = cytotoxic” value was 5.95%.
Still for that read-out and setting: as for `CCN[C@@H]1C[C@H](N)[C@@H](OC2OC(CN)=CCC2N)[C@H](O)[C@H]1O[C@H]1OC[C@](C)(O)[C@H](NC)[C@H]1O` (stereo partly drawn), the figure is 1.2%; as for `O=[N+]([O-])c1ccc(/C=N\O)o1`, -12.4%; as for `CCN(Cc1ccccc1)c1ccccc1`, -11.1%.
Same read-out and setting: in the case of `CN(C)CCN(C)CCN(C)C` it was -0.202%; in that of `CCN[C@H]1C[C@H](C)S(=O)(=O)c2sc(S(N)(=O)=O)cc21`, 9.53%; in that of `O=C(CO)[C@@H](O)[C@H](O)[C@@H](O)CO`, 9.77%.
